This note sets out measurements from PubChem BioAssay (Tox21).

Records with an inconclusive call do not appear. A call without a number means that no potency is given here. The source made the active and inactive calls. Calls follow the shape of the dose curve; as a rule, active = well fitted curve in the direction sought with a large enough effect in the repeat runs; inconclusive = weak or mixed curves; inactive = no such curve, though single readings can be large; an effect the other way counts as inactive or inconclusive.
Also: nearly all actives have a fitted effect of over 50% in size.

Voltage-gated inwardly rectifying potassium channel KCNH2 (Homo sapiens), sequence (Q12809 whole entry, looked up): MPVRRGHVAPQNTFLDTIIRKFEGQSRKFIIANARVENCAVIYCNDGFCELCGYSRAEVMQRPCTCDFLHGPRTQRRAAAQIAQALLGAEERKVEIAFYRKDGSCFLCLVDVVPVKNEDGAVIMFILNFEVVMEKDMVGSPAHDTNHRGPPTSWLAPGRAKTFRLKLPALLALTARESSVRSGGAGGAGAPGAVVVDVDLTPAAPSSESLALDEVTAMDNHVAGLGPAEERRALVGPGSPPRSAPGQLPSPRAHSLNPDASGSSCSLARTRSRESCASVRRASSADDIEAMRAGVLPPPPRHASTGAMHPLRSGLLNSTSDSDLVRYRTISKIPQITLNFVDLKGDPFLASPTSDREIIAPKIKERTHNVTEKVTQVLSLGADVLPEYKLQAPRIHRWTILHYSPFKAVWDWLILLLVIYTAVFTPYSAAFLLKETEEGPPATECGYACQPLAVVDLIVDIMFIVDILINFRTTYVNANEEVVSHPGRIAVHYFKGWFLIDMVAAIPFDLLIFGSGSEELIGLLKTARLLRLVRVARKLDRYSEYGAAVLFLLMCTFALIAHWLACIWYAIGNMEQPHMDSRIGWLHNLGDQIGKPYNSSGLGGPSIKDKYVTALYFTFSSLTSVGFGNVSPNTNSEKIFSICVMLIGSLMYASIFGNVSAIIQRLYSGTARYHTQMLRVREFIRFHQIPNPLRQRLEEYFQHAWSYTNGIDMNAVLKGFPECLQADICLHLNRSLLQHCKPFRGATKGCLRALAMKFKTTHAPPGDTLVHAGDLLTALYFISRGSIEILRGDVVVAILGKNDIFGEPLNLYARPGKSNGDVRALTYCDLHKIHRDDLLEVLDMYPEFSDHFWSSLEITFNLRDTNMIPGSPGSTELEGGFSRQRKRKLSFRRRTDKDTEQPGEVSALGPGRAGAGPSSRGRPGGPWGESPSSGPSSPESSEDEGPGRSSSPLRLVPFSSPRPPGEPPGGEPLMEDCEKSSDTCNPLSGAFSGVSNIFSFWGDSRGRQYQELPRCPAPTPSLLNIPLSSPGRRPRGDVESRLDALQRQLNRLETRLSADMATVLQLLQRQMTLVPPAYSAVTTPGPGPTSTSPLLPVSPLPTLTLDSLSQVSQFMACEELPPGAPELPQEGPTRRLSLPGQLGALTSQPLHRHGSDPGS
Cytochrome P450 2C9 (Homo sapiens), sequence (P11712 whole entry, looked up): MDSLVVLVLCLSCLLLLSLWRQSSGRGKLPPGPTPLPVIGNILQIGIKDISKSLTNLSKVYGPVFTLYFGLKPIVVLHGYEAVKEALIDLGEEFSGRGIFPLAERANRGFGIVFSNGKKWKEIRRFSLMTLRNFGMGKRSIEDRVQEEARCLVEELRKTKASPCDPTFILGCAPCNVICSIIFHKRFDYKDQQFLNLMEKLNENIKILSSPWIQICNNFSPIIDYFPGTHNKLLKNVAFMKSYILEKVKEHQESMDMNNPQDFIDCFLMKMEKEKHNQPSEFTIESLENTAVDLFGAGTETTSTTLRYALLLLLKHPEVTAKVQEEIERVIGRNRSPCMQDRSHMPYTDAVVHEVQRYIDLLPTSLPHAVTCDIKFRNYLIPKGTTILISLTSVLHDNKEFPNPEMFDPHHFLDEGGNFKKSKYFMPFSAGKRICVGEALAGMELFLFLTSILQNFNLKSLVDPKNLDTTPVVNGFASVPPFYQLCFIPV

One assay has as its target Cytochrome P450 2C9 (Homo sapiens) (UniProt P11712). As to the kind of experiment: Cytochrome P450 Family 2 Subfamily C Member 9 (CYP2C9) small molecule antagonists: luciferase reporter qHTS assay (AID 1671198). Also: potency is read from the fitted curve at half-maximal effect. To be noted: P450-Glo CYP2C9 enzyme assay, luciferin luminescence; series mostly up to 115 µM. A digest of the protocol: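 CYP2C9 activity was measured with a P450-Glo proluciferin substrate. Enzyme–substrate mix was held with compound for 10 min at room temperature, then NADPH regeneration solution was added for 1 h at 37C. Luciferin product was read as luminescence.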
Background: Reporter assays use an easily measured gene product as a stand-in for the process of interest.
Take `COC(=O)C1=C(C)NC(C)=C(C(=O)OCC(C)=O)C1c1ccccc1[N+](=O)[O-]` (stereo not given): the Potency was 13.8 µM (active).
On the same count and under the same terms, under `NC(=O)c1ncn([C@@H]2O[C@H](CO)[C@@H](O)[C@H]2O)c1N` stands “inactive”.
With `CCC(=O)Nc1cccc(N)c1`, the Potency entry was “inactive”.
The same measure, in the same setting: the result for `CCCC=O` reads “inactive”; that for `C=CCOCC(O)CS(=O)(=O)O` (stereo not given), “inactive”.
`Cc1nccn1CC1CCc2c(c3ccccc3n2C)C1=O` (stereo not given): the Potency entry was “inactive”.
The same measure, in the same setting: under `OCCN1C[C@H](O)[C@@H](O)[C@H](O)[C@H]1CO` stands “inactive”; under `CCCCNc1ccccc1`, “inactive”; under `Nc1ccn(C2CO[C@H](CO)O2)c(=O)n1` (stereo not given in full), “inactive”.
On the same count and under the same terms, under `C=C(C)C1CC=C(C)C(O)C1` (stereo not given) stands “inactive”.
Regarding `O=C(O)Cc1cc(I)c(Oc2cc(I)c(O)c(I)c2)c(I)c1`, the Potency is 34.9 µM (active).
Same read-out and setting: the result for `CC(C)[C@H](N)C(=O)OCCOCn1cnc2c(=O)[nH]c(N)nc21` reads “inactive”.
`C1CCCCCCCCCCC1`: the activity change, negative = inhibition is -1.08% [at 23.6 µM] (inactive).
With `CCCCCOC(=O)Nc1nc(=O)n([C@@H]2O[C@H](C)[C@@H](O)[C@H]2O)cc1F`, the Potency entry was “inactive”.
Same read-out and setting: under `CN(C)N=Nc1ccccc1` stands “inactive”.
On the same count and under the same terms, the result for `CO[Si](CCCNCCC[Si](OC)(OC)OC)(OC)OC` reads “inactive”.

A further assay deals with Cytochrome P450 1A2 (Homo sapiens) (UniProt P05177). Description: Cytochrome P450 Family 1 Subfamily A Member 2 (CYP1A2) small molecule antagonists: luciferase reporter qHTS assay (AID 1671199). Also: potency is read from the fitted curve at half-maximal effect. To be noted: P450-Glo CYP1A2 enzyme, luciferin luminescence, 1 h; series mostly up to 53 µM. A digest of the protocol: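 Luminescence readout (relative luminescence units) after luciferin detection reagent, 20 min RT. Preceded by 1 h room-temperature CYP1A2 reaction with NADPH regeneration solution following 10 min compound preincubation with enzyme and proluciferin substrate. Furafylline positive control.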
Cytochrome P450 1A2 (Homo sapiens), sequence (P05177 whole entry, looked up): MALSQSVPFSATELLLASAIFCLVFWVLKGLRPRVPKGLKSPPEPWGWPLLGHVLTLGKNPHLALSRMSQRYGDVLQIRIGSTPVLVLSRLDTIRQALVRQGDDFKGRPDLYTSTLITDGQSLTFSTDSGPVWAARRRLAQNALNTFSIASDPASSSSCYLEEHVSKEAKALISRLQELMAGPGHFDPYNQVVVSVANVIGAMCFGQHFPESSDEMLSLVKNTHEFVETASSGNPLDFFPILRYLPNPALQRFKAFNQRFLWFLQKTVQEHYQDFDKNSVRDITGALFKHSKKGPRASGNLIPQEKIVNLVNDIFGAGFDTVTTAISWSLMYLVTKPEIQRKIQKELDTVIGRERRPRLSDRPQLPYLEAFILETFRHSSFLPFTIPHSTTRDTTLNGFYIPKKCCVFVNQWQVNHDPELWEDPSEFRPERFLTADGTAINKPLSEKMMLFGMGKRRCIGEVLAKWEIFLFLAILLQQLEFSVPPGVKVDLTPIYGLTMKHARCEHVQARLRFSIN
For `CC1(C)SC(C)(C)SC(C)(C)S1`, the Potency entry was “inactive”.
Still for that read-out and setting: under `COc1cc(C(=O)N2CCOCC2)cc(OC)c1OC` stands “inactive”; under `O=C(O)c1ccc[n+]([O-])c1`, “inactive”.
On the same count and under the same terms, the result for `Fc1ccccc1-c1ccccc1` reads 40.8 µM (active); that for `COc1ccc2cc(C=O)ccc2c1`, 13.8 µM (active); that for `O=c1[nH]c(=O)n([C@H]2O[C@H](CO)[C@@H](O)[C@@H]2O)cc1/C=C\Br`, “inactive”.
`NCC[C@H](O)C(=O)N[C@@H]1C[C@H](N)[C@@H](O[C@H]2O[C@H](CN)[C@@H](O)[C@H](O)[C@H]2O)[C@H](O)[C@H]1O[C@H]1O[C@H](CO)[C@@H](O)[C@H](N)[C@H]1O`: the activity change, negative = inhibition is 12.4% [at 0.435 µM] (inactive).
With `CCC(=O)/C=C/c1ccc(OC)cc1`, the Potency was 20 µM (active).
The same measure, in the same setting: under `Cc1c(C)n(CCN(C)C)c2ccc(C(=O)OCCN(C)C)cc12` stands 17.4 µM (active); under `O=c1[nH]c2ccccc2c(=O)n1CCCl`, 5.49 µM (active); under `C=C(C)[C@@H]1CCC2=CC(=O)C[C@@H](C)[C@]2(C)C1`, “inactive”.
As for `C[N+](C)(C)CC[N+]1(C)Cc2c(Cl)c(Cl)c(Cl)c(Cl)c2C1`, the Potency entry is “inactive”.
The same measure, in the same setting: under `CCCC(C)C(=O)O` (stereo not given) stands 68.2 µM (active).
The same measure, in the same setting: the result for `COc1cc(C)cc(O)c1` reads 35.6 µM (active).
The same measure, in the same setting: under `CC(C)CCOC(=O)CC(C)C` stands “inactive”; under `C=CC(=O)OCCCCCC`, “inactive”; under `OC1OC[C@@H](O)[C@H](O)[C@H]1O` (stereo not given in full), “inactive”.
`C#CC(C)(O)CC(C)C` (stereo not given): the Potency entry is “inactive”.
Still for that read-out and setting: the result for `CCCCCCOC(=O)CC(CC(=O)OCCCCCC)(OC(=O)CCC)C(=O)OCCCCCC` reads “inactive”.
Still for that read-out and setting: under `CNc1ncnc2nc[nH]c12` stands “inactive”; under `CC(=O)N[C@@H](CCC(N)=O)C(=O)O`, “inactive”.
As for `COC(=O)C1=C(C)NC(C)=C(C(=O)OCC(C)=O)C1c1ccccc1[N+](=O)[O-]` (stereo not given), the Potency was 2.45 µM (active).
For `NC(=O)c1ncn([C@@H]2O[C@H](CO)[C@@H](O)[C@H]2O)c1N`, the Potency entry is “inactive”.
Same read-out and setting: the result for `CCCC=O` reads “inactive”; that for `C=CCOCC(O)CS(=O)(=O)O` (stereo not given), “inactive”; that for `OCCN1C[C@H](O)[C@@H](O)[C@H](O)[C@H]1CO`, “inactive”.
The same measure, in the same setting: the result for `CCCCNc1ccccc1` reads “inactive”; that for `Nc1ccn(C2CO[C@H](CO)O2)c(=O)n1` (stereo not given in full), “inactive”; that for `C=C(C)C1CC=C(C)C(O)C1` (stereo not given), 40.1 µM (active).
Same read-out and setting: the result for `O=C(O)Cc1cc(I)c(Oc2cc(I)c(O)c(I)c2)c(I)c1` reads “inactive”.
For the compound `CC(C)[C@H](N)C(=O)OCCOCn1cnc2c(=O)[nH]c(N)nc21`, the Potency result is “inactive”.
On the same count and under the same terms, under `C1CCCCCCCCCCC1` stands “inactive”.
The same measure, in the same setting: the result for `CCCCCOC(=O)Nc1nc(=O)n([C@@H]2O[C@H](C)[C@@H](O)[C@H]2O)cc1F` reads “inactive”; that for `CN(C)N=Nc1ccccc1`, “inactive”; that for `CO[Si](CCCNCCC[Si](OC)(OC)OC)(OC)OC`, “inactive”.

For another assay, the target named is Voltage-gated inwardly rectifying potassium channel KCNH2 (Homo sapiens) (UniProt Q12809). As to the kind of experiment: Human Ether-a-go-go-Related Gene (hERG) channel small molecule antagonists: fluorescence cell-based qHTS assay (AID 1671200). Particulars: hERG-U2OS cells, FluxOR thallium flux fluorescence; series mostly up to 76.8 µM. A digest of the protocol:
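Thallium flux as potassium surrogate: FluxOR II dye loaded 1 h at room temperature into hERG-expressing U2OS cells, then stimulus buffer added after 10 min. Kinetic 480 nm excitation/540 nm emission read, 2 min.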
In the case of `CC1(C)SC(C)(C)SC(C)(C)S1`, the Potency result was “inactive”.
The same measure, in the same setting: the result for `COc1cc(C(=O)N2CCOCC2)cc(OC)c1OC` reads “inactive”.
On the same count and under the same terms, under `O=C(O)c1ccc[n+]([O-])c1` stands “inactive”.
The same measure, in the same setting: the result for `Fc1ccccc1-c1ccccc1` reads “inactive”.
Take `COc1ccc2cc(C=O)ccc2c1`: the Potency entry is “inactive”.
Same read-out and setting: under `O=c1[nH]c(=O)n([C@H]2O[C@H](CO)[C@@H](O)[C@@H]2O)cc1/C=C\Br` stands “inactive”.
As for `NCC[C@H](O)C(=O)N[C@@H]1C[C@H](N)[C@@H](O[C@H]2O[C@H](CN)[C@@H](O)[C@H](O)[C@H]2O)[C@H](O)[C@H]1O[C@H]1O[C@H](CO)[C@@H](O)[C@H](N)[C@H]1O`, the activity change, negative = inhibition is 0.203% [at 0.29 µM] (inactive).
Consider `CCC(=O)/C=C/c1ccc(OC)cc1`, for which the Potency entry was “inactive”.
The same measure, in the same setting: the result for `Cc1c(C)n(CCN(C)C)c2ccc(C(=O)OCCN(C)C)cc12` reads “inactive”; that for `O=c1[nH]c2ccccc2c(=O)n1CCCl`, “inactive”; that for `C=C(C)[C@@H]1CCC2=CC(=O)C[C@@H](C)[C@]2(C)C1`, “inactive”.
Same read-out and setting: under `C[N+](C)(C)CC[N+]1(C)Cc2c(Cl)c(Cl)c(Cl)c(Cl)c2C1` stands “inactive”; under `CCCC(C)C(=O)O` (stereo not given), “inactive”.
The same measure, in the same setting: the result for `COc1cc(C)cc(O)c1` reads “inactive”.
For the compound `CC(C)CCOC(=O)CC(C)C`, the Potency result is “inactive”.
With `C=CC(=O)OCCCCCC`, the Potency entry is “inactive”.
Same read-out and setting: the result for `OC1OC[C@@H](O)[C@H](O)[C@H]1O` (stereo not given in full) reads “inactive”; that for `C#CC(C)(O)CC(C)C` (stereo not given), “inactive”.
On the same count and under the same terms, under `CNc1ncnc2nc[nH]c12` stands “inactive”.
`CC(=O)N[C@@H](CCC(N)=O)C(=O)O`: the Potency result is “inactive”.
The same measure, in the same setting: under `COC(=O)C1=C(C)NC(C)=C(C(=O)OCC(C)=O)C1c1ccccc1[N+](=O)[O-]` (stereo not given) stands “inactive”; under `NC(=O)c1ncn([C@@H]2O[C@H](CO)[C@@H](O)[C@H]2O)c1N`, “inactive”.
The same measure, in the same setting: the result for `CCCC=O` reads “inactive”; that for `C=CCOCC(O)CS(=O)(=O)O` (stereo not given), “inactive”; that for `OCCN1C[C@H](O)[C@@H](O)[C@H](O)[C@H]1CO`, “inactive”.
On the same count and under the same terms, the result for `CCCCNc1ccccc1` reads “inactive”; that for `Nc1ccn(C2CO[C@H](CO)O2)c(=O)n1` (stereo not given in full), “inactive”; that for `C=C(C)C1CC=C(C)C(O)C1` (stereo not given), “inactive”.
Regarding `O=C(O)Cc1cc(I)c(Oc2cc(I)c(O)c(I)c2)c(I)c1`, the Potency entry is “inactive”.
`CC(C)[C@H](N)C(=O)OCCOCn1cnc2c(=O)[nH]c(N)nc21`: the Potency entry is “inactive”.
On to `C1CCCCCCCCCCC1`, for which the activity change, negative = inhibition was -1.65% [at 15.8 µM] (inactive).
For `CCCCCOC(=O)Nc1nc(=O)n([C@@H]2O[C@H](C)[C@@H](O)[C@H]2O)cc1F`, the Potency entry was “inactive”.
For `CN(C)N=Nc1ccccc1`, the Potency entry is “inactive”.
In the case of `CO[Si](CCCNCCC[Si](OC)(OC)OC)(OC)OC`, the Potency entry was “inactive”.
